# Assay outcomes: PubChem BioAssay, National Center for Advancing Translational Sciences (NCATS)
# Rows were chosen to be rich in hits. Some 7.5% of all compounds tested hit in one or more screens of this group.
# ELG1 repair inh = qHTS screen for small molecules that inhibit ELG1-dependent DNA repair in human embryonic kidney (HEK293T) cells expressing luciferase-tagged ELG1. 330,000 compounds, 2.3% hits. HEK293T ELG1-luciferase reporter, luminescence, 16 h; DNA damage induced by 5-fluorouridine. Potency, µM (top dose mostly 46.1 µM), for the others: at the highest dose activity change, negative = inhibition, usual class: inhibitors; note: potency is the fitted concentration of half-maximal effect; nearly all actives have a fitted effect of over 55% in size
#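 HEK293T cells expressing luciferase-tagged ELG1 (2,000/well) received 5-Fluorouridine plus compound or DMSO for 16 hr at 37 °C. Luciferase was read by ONE-Glo luminescence after 30 min at room temperature.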
# B2AR arrestin = qHTS assay of beta-arrestin-biased ligands of beta2-adrenergic receptor. AID 492947, 2010. 330,000 compounds, 0.02% hits. Potency, µM (series often up to 46.1 µM), for the others: top-dose activation, actives largely listed as activators. beta-arrestin recruitment to beta2AR, cell-based reporter;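 note: potency is the fitted concentration of half-maximal effect; 0% = DMSO controls and full agonism = EC100 isoproterenol or metaproterenol; nearly all actives have a fitted effect of over 65% in size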
# TSHR antag = Antagonists of the Thyroid Stimulating Hormone Receptor: HTS campaign | Thyrotropin receptor (Homo sapiens), P16473 | TSHR-expressing cells, TSH-stimulated cAMP HTRF, 2 h; active compounds read low | activity change, negative = inhibition, % at 11.5 µM | 330,000 compounds, 0.2% hits;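 active = activity change below a set negative limit, meaning inhibition stronger than a set level, cut at about -70% in these data; inconclusive = activity change between two set negative limits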
# Target sequence (P16473 whole entry, looked up): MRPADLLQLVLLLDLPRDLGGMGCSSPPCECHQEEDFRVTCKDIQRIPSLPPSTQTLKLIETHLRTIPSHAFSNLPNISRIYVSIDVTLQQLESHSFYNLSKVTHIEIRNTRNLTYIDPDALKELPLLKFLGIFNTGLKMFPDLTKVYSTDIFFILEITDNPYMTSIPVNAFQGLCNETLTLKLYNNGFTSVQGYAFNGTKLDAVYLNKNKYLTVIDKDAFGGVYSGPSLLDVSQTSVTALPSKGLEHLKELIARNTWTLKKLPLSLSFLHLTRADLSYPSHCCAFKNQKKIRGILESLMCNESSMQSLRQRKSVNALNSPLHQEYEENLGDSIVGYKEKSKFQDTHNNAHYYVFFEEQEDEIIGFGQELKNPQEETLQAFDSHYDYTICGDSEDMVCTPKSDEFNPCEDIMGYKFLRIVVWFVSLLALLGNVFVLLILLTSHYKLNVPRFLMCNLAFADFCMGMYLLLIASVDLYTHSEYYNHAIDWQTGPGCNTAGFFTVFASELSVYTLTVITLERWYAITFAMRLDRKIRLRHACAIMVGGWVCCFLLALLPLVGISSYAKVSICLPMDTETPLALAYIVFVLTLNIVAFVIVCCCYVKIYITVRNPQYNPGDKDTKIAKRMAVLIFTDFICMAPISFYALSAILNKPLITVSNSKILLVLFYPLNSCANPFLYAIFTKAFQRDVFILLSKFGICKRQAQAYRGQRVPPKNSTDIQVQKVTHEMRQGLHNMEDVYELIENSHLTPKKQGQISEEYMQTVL
#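 Antagonism was scored as loss of TSH-driven cAMP in TSHR cells, stimulated with 4nM TSH (EC80) for 2 hours at 37 deg C and detected by homogeneous HTRF competition immunoassay.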
# Gal4-VP16 FLuc = VP16 counterscreen qHTS for inhibitors of ROR gamma transcriptional activity; Drosophila S2 Gal4-VP16 UAS-luciferase, luminescence, 20 h; Potency, µM (highest dose often 53.6 µM), inactives show at the top dose activity, negative = inhibition, usual class: inhibitors; 310,000 compounds, 3.5% hits; AID 2546, 2010;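 note: Gal4-VP16 expression switched on by copper sulfate through the metallothionein promoter; potency is the fitted concentration of half-maximal effect; nearly all actives have a fitted effect of over 50% in size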
# RORg inh = qHTS for inhibitors of ROR gamma transcriptional activity; Nuclear receptor ROR-gamma (Mus musculus), P51450; Drosophila S2 Gal4-RORgamma UAS-luciferase reporter, 20 h; Potency, µM (top dose mostly 53.6 µM), without a hit: at the highest dose activity change, negative = inhibition, usual class: inhibitors; 310,000 compounds, 5.4% hits; note: potency is the fitted concentration of half-maximal effect; nearly all actives have a fitted effect of over 60% in size
#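 Drosophila Schneider cells stably carrying a metallothionein-driven Gal4 DBD–ROR gamma fusion and a UAS-Photinus luciferase reporter were exposed to compound for 1 hr, then induced with copper sulfate (700 uM final) for 20 hr at ambient temperature before luminescence reading.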
# The depositor's hits bear a star; ? = inconclusive; . = not tested or not shown; [ ] = dose if it differs, or a comment. Unless noted, calls come from the whole dose curve; as a rule, active = well fitted curve in the direction sought with a large enough effect; inconclusive = small, poorly fitted or top-dose-only effect, or another doubt; inactive = no such curve, though single readings can be large; an effect the other way counts as inactive or inconclusive. Unless noted, % is set by controls: 0 for no effect and ±100 for the full control effect.
SMILES,ELG1 repair inh,B2AR arrestin,TSHR antag,Gal4-VP16 FLuc,RORg inh
COC(=O)[C@@]1(C)C[C@@H]1[C@@H](NC(=O)[C@@]1(C)C[C@@H]1[C@@H](NC(=O)[C@@]1(C)C[C@@H]1[C@@H](NC(=O)[C@@]1(C)C[C@@H]1[C@@H](NC(=O)OCc1ccccc1)c1ccccc1)c1ccccc1)c1ccccc1)c1ccccc1,.,.,.,2%,7%
O=C(Cc1ccccc1)Nc1ccccc1N1CCOCC1,-1%,0%,-7,1%,-1%
O=c1c2cc(Cl)ccc2[nH]c(=S)n1Cc1ccccn1,?,0%,12,3.2µM*,2.2µM*
O=C(O)CCCN1C(=O)/C(=C/c2ccncc2)SC1=S,?,0%,7,10µM*,8.9µM*
Cc1ccccc1/C=N/Nc1ccnc2cc(Cl)ccc12,?,1%,5,?,?
CCOC(=O)C1C(C(=O)OC)=C(c2ccc(F)cc2)c2ccc(OC)cc2N1S(=O)(=O)C(F)(F)F (centres undefined),.,.,.,-3%[40.7 µM],29%[40.7 µM]
O=C(NNC1=NCCC1)c1cccc(S(=O)(=O)N2CCCC2)c1,0%,0%,-2,?,8.9µM*
CCCCOCCCNc1ncnc2c1[nH]c1ccccc12,?,0%,?,10µM*,?
COCCn1c(=O)c(-c2ccc(OC)cc2)nc2cnc(Oc3ccccc3)nc21,.,.,.,-1%,3%
Cc1ccc(O)c(/C=N/NC(=O)Cc2ccc(Cl)cc2)c1,?,-1%,-11,0.63µM*,0.63µM*
CNCC(=O)Nc1ccc(OC(F)(F)F)cc1,22%,0%,4,-6%,5%
CCOc1ccc(C(=O)NCC(=O)OCC(=O)Nc2nnc(-c3ccccc3)o2)cc1,22%,0%,6,.,.
CC1(C(=O)N/N=C/c2ccc3c(c2)OCO3)CC1(Br)Br (centres undefined),14%,-1%,-12,-14%,-8%
Cc1c(C(=O)OC/C(O)=C(\C#N)c2nc3ccccc3[nH]2)oc2ccc(Br)cc12,-3%,0%,?,-4%,-20%
COn1c(-n2nc(C)cc2C)nc2ccccc2c1=O,16%,-1%,21,7.1µM*,7.9µM*
COc1cc2c3c(c1)c(N=NC(N)=S)c(O)n3C(C)(C)C=C2C,-4%,0%,-6,4.5µM*,2µM*
CCCOc1ccc(C(=O)NNC(=S)NC(=O)c2ccccc2)cc1,-17%,0%,-42,?,10µM*
CCOC(=O)CN1C(c2ccccc2O)Nc2ccc(Br)cc2C1c1ccccc1 (centres undefined),3%,0%,6,7.1µM*,-95%
CCn1c(SCC(=O)N2CCN(c3ccccc3)CC2)nnc1-c1c[nH]c2ccccc12,13µM*,-1%,-7,?,?
O=S(=O)(NCc1ccccn1)c1cccc2nsnc12,7%,0%,-5,?,7.9µM*
CCN1C(=O)[C@@H]2[C@@H](c3ccc(-c4ccc(Cl)c(Cl)c4)c(OC)c3)N3CCCC[C@@]3(C(=O)OC)[C@@H]2C1=O,-1%,-1%,-5,.,.
C=CS(=O)(=O)c1ccc(Oc2ccc(S(=O)(=O)C=C)cc2)cc1,2.6µM*,?,-89*,2.2µM*,3.2µM*
COc1ccccc1NC(=O)CC1CCCC1,0%,0%,-1,3%,12%
COCc1ccc(O)c2ncccc12,?,?,-8,3.2µM*,6.3µM*
Cc1cc(OCC(=O)NNC(=S)NC(=O)c2cccs2)ccc1Cl,-3%,-1%,4,?,7.9µM*
